From PubChem BioAssay (Tox21) come the findings set out here.

Unmarked numbers belong to inactive results. Results filed as inconclusive are left out. Active and inactive are the calls of the source. Unless noted, the call rests on the fitted dose curve; in most records, active means well fitted curve in the direction sought with a large enough effect in the repeat runs; inconclusive means weak or mixed curves; inactive means no such curve, though single readings can be large; an effect the other way counts as inactive or inconclusive.

A short description of test [1]: qHTS assay to identify small molecule antagonists of the estrogen receptor alpha (ER-alpha) signaling pathway using the BG1 cell line in the presence of 0.1 nM 17-beta-estradiol - cell viability counter screen (AID 1259241). Further: nearly all actives have a fitted effect of over 40% in size. Further: potency means the concentration at half of the fitted maximal effect. The gist of the method:
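CellTiter-Fluor read (30 min, 37C) on ER-alpha/ERE-luc VM7Luc4E2 cells; 22 hr compound treatment; agonist 0.1 nM E2 final; same-well multiplex.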
On the technique in general: qHTS replaces the single test concentration by a dilution series.

A short description of test [2]: qHTS assay to identify small molecule antagonists of the androgen receptor (AR) signaling pathway using the MDA cell line in the presence of 0.5 nM R1881 - cell viability counter screen (AID 1259242). Further: nearly all actives have a fitted effect of over 45% in size. Further: potency means the concentration at half of the fitted maximal effect. Summed up: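 Fluorescence from CellTiter-Fluor, which reports protease activity of live cells, was read 30 min after reagent addition to MDA-kb2 cells that had been incubated 16 hr with compound and 0.5 nM R1881.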

The target in test [3] is Androgen receptor (Homo sapiens) (UniProt P10275). As to the kind of experiment: qHTS assay to identify small molecule antagonists of the androgen receptor (AR) signaling pathway using the MDA cell line in the presence of 0.5 nM R1881 (AID 1259243). Further: nearly all actives have a fitted effect of over 50% in size. Further: potency means the concentration at half of the fitted maximal effect. The gist of the method:
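Inhibition of R1881 (0.5 nM final) induced reporter signal was measured in human MDA-kb2 cells; note the MMTV promoter also responds to GR. Exposure lasted 16 hr at 37C.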

A short description of test [4]: qHTS assay to identify small molecule phospholipidosis (PLD) inducers (AID 1259344; active means well fitted curve in the direction sought with a large enough effect; an effect the other way counts as inactive or inconclusive). Summed up:
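Quantitative HTS in HepG2: compound plus LipidTOX Red dye for 24 h, paraformaldehyde fixation with Hoechst 33342, widefield high-content imaging; amiodarone as positive and DMSO as negative control.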

Test [5] can be described thus: qHTS assay to identify small molecule HDAC inhibitors - cell viability counter screen (AID 1259365). Further: series mostly up to about 92 µM; nearly all actives have a fitted effect of over 50% in size. The gist of the method: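 To flag cytotoxic hits, 1,500 wild-type HCT-116 cells per well, plated the day before, receive test compounds for 2hr at 37 C before CellTiter-Glo reagent and a luminescence read.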
Test [6] is described as follows: qHTS assay to identify small molecule agonists of the sonic hedgehog signaling (Shh) pathway - cell viability counter screen (AID 1259366). Further: nearly all actives have a fitted effect of over 50% in size. Further: potency means the concentration at half of the fitted maximal effect. Summed up:
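Fluorescence from CellTiter-Fluor reports live cells in this counter screen. NIH/3T3-derived Gli1-Luc reporter cells receive test compounds for 24hr at 37C; reagent goes in at 23hr.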

The nature of test [7]: qHTS assay to identify small molecule antagonists of the sonic hedgehog signaling (Shh) pathway - cell viability counter screen (AID 1259367). Further: nearly all actives have a fitted effect of over 55% in size. Further: potency means the concentration at half of the fitted maximal effect. The gist of the method:
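Seed 3T3 Gli1-Luc cells at 2,000 per well; incubate 4 hr; add compound in DMSO, then conditioned medium; incubate at 37C with 5% CO2; add CellTiter-Fluor after 23 hr; read fluorescence 1 hr later.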

A short description of test [8]: qHTS assay to identify small molecule agonists of the sonic hedgehog signaling (Shh) pathway (AID 1259368; calls by dose curve; further: nearly all actives have a fitted effect of over 15% in size; further: potency means the concentration at half of the fitted maximal effect). The gist of the method: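 Luminescent signal was taken as a measure of Gli1-controlled luciferase expression in stably transfected NIH/3T3-derived cells that had been treated for 24 hr with compounds delivered in DMSO.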
Test [9] has as its target Estrogen receptor (Homo sapiens) (UniProt P03372). Description: qHTS assay to identify small molecule antagonists of the estrogen receptor alpha (ER-alpha) signaling pathway using the BG1 cell line in the presence of 0.1 nM 17-beta-estradiol (AID 1259244). Further: nearly all actives have a fitted effect of over 50% in size. Further: potency means the concentration at half of the fitted maximal effect. The gist of the method:
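Quantitative high-throughput screen in VM7Luc4E2 cells: compound plus 0.1 nM E2 (final), 22 h, 37C, 5% CO2; ONE-Glo added, 30 min room temperature, luminescence measured.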

Test [10] is described as follows: qHTS assay to identify small molecule HDAC inhibitors (AID 1259364). Further: nearly all actives have a fitted effect of over 45% in size. Further: potency means the concentration at half of the fitted maximal effect. The gist of the method: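 Endogenous HDAC class I/II activity was measured in wild-type HCT-116 cells by HDAC-Glo luminescence after 2 h compound treatment.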

Estrogen receptor (Homo sapiens), sequence (P03372 whole entry, looked up): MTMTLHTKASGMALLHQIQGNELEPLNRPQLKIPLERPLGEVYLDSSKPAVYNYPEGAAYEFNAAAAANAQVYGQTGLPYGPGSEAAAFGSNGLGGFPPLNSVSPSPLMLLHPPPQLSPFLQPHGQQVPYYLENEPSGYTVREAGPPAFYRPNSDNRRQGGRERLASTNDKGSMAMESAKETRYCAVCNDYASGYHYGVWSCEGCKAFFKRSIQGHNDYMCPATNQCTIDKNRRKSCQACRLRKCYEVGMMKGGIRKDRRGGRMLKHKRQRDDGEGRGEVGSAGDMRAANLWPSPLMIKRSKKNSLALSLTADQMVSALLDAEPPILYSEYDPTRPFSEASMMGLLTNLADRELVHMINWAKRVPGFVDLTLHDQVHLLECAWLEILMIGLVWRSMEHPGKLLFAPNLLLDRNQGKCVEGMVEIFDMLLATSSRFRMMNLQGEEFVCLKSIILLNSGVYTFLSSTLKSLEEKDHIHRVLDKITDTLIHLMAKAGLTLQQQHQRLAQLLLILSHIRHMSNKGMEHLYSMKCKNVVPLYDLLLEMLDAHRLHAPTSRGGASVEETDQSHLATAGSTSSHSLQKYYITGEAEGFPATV
Androgen receptor (Homo sapiens), sequence (P10275 whole entry, looked up): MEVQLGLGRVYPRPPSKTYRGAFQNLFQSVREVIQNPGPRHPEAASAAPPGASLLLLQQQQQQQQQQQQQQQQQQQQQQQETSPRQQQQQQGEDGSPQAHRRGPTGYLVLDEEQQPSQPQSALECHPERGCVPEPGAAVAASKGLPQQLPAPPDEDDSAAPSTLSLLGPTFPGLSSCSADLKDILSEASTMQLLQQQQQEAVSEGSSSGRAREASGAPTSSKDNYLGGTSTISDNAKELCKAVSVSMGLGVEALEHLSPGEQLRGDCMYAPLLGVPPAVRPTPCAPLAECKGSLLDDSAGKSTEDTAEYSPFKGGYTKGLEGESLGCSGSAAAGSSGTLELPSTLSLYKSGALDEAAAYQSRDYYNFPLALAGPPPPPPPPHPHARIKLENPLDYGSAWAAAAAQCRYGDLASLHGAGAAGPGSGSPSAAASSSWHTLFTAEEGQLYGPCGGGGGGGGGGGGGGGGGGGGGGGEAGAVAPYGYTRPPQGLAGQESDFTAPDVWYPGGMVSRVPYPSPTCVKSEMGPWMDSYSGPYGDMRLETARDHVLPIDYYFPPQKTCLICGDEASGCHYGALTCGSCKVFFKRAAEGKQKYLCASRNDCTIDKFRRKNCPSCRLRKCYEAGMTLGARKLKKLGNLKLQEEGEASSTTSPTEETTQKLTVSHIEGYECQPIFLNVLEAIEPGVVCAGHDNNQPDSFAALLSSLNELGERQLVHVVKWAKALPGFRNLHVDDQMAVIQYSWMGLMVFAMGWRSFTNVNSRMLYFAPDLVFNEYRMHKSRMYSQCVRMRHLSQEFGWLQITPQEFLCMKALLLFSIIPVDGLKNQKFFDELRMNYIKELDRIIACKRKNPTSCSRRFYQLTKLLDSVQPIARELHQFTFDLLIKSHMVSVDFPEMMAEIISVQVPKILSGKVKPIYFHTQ

Regarding `CC(=O)OCC(=O)NCCCOc1cccc(CN2CCCCC2)c1`, the Potency entry in test [1], in test [2], in [3], in [4], in test [5] and in test [6] was “inactive” each time. In addition, the Potency entry in test [7] and in test [8] was “inactive” in each case.
In the case of `CC/C=C1/OC(=O)c2ccccc21`, the Potency result in test [1], in test [2], in test [3], in test [5] and in [8] was “inactive” throughout.
Consider `CCCCCCCC/C=C\CCCCCCCCCCCC(=O)O`, for which the Potency result in test [1], in test [2], in [3], in [9], in test [10] and in [5] was “inactive” throughout. Moreover, the Potency entry in test [6], in test [7] and in test [8] was “inactive” each time.
In the case of `O=C(OC(=O)c1ccccc1)c1ccccc1`, the Potency entry in [1], in [2], in test [3], in test [9], in [10] and in test [5] was “inactive” throughout. In addition, the Potency entry in test [6], in test [7] and in [8] was “inactive” in each case.
Regarding `NC(=O)c1ccncc1`, the Potency entry in test [1], in test [2], in test [3], in test [10], in test [5] and in test [6] was “inactive” each time. Besides, the Potency result in test [7] and in [8] was “inactive” each time.
Regarding `Cc1cc(C)cc(N)c1`, the Potency result in test [1], in [2], in [3], in [9], in [5] and in test [6] was “inactive” in each case. The Potency result in [7] and in test [8] was “inactive” throughout.
`Cc1cscn1`: the Potency result in test [1], in [2], in [3], in [9], in test [10] and in test [5] was “inactive” in each case. Besides, the Potency result in [6], in test [7] and in test [8] was “inactive” throughout.
For the compound `O=C=Nc1cccc(C(F)(F)F)c1`, the Potency result in test [1], in test [2], in test [3], in test [9], in test [5] and in test [6] was “inactive” each time. The Potency entry in test [7] and in test [8] was “inactive” in each case.
For the compound `COc1ccccc1NC(=O)c1cc2ccccc2cc1O`, the Potency entry in [1], in test [2], in test [5], in test [7] and in test [8] was “inactive” each time. The figures for the Potency in test [3], in test [9] and in test [10] were 30.6 µM (active), 43.3 µM (active) and 24.3 µM (active), respectively.
With `C=C1C[C@@]23CC[C@H]4[C@@](C)(CCC[C@@]4(C)C(=O)O[C@@H]4O[C@H](CO)[C@@H](O)[C@H](O)[C@H]4O)[C@@H]2CC[C@]1(O[C@@H]1O[C@H](CO)[C@@H](O)[C@H](O[C@@H]2O[C@H](CO)[C@@H](O)[C@H](O)[C@H]2O)[C@H]1O[C@@H]1O[C@H](CO)[C@@H](O)[C@H](O)[C@H]1O)C3`, the Potency result in [1], in test [2], in [3], in [9], in test [5] and in test [6] was “inactive” each time. Moreover, the Potency result in [7] and in [8] was “inactive” in each case.
For the compound `CC1=Nc2ccc3ccccc3c2C1(C)C`, the Potency entry in [1], in test [2], in test [10], in test [5] and in test [8] was “inactive” in each case. Moreover, the Potency in test [3] is 19.3 µM (active).
As to `C[C@H]1C[C@H](O)c2ccsc2S1(=O)=O`, the Potency entry in test [1], in [2], in test [3], in [9], in test [10] and in test [5] was “inactive” each time. The Potency entry in test [6], in [7] and in test [8] was “inactive” each time.
For the compound `CS(=O)(=O)c1ccc(-c2cn3ccccc3n2)cc1`, the Potency entry in test [1], in test [2], in test [3], in [9] and in test [6] was “inactive” each time. The values for the Potency in test [10] and in test [8] were 2.11 µM (active) and 11.9 µM (active), respectively.
Consider `O=[N+]([O-])c1cc(C2CCCCC2)c(O)c([N+](=O)[O-])c1`, for which the Potency in [1] was 27.2 µM (active); in test [2] it was 15.3 µM (active); in test [3], 7.67 µM (active); in [9], 7.67 µM (active); in [6], 24.3 µM (active); in [7], 24.3 µM (active). Also, the Potency entry in test [10], in test [5] and in test [8] was “inactive” throughout.
For the compound `CCOc1cccc(-n2cc(C(=O)N3CCN(c4cc(C(=O)O)c5ccccc5c4)CC3)nc2-c2ccc(C)cc2)c1`, the Potency result in test [1], in test [2], in [3], in test [10], in test [6] and in test [7] was “inactive” throughout. Also, the Potency result in test [8] was “inactive”.
Consider `CCCCN(CCN(CCCC)C(=O)N1CCOCC1)C(=O)N1CCOCC1`, for which the Potency entry in test [1], in test [2], in test [3], in test [9], in [10] and in test [5] was “inactive” in each case. The Potency result in test [6] and in test [8] was “inactive” each time. Further, the Potency in test [7] was 26.6 µM (active).
For the compound `C=C1c2cccc(O)c2C(O)=C2C(=O)[C@]3(O)C(O)=C(C(N)=O)C(=O)[C@@H](N(C)C)[C@@H]3[C@@H](O)[C@H]12`, the Potency result in test [1], in test [2], in [9], in test [4], in [10] and in [5] was “inactive” throughout. In addition, the Potency entry in test [6], in [7] and in test [8] was “inactive” each time.
As for `C/C=C(/C(=C/C)c1ccc(O)cc1)c1ccc(O)cc1`, the Potency entry in [1], in test [2], in test [9], in test [4], in [10] and in test [5] was “inactive” in each case. For the same compound, the Potency result in [6] and in test [8] was “inactive” in each case.
Regarding `CC1(C)O[C@@H]2C[C@H]3[C@@H]4C[C@H](F)C5=CC(=O)C=C[C@]5(C)[C@H]4[C@@H](O)C[C@]3(C)[C@]2(C(=O)CO)O1`, the Potency entry in test [1], in test [2], in test [9], in test [4], in test [5] and in test [6] was “inactive” throughout. Further, the Potency entry in test [7] and in test [8] was “inactive” each time.
Consider `O=C(/C=C/c1ccc(O)c(O)c1)O[C@@H]1C[C@@](OC(=O)/C=C/c2ccc(O)c(O)c2)(C(=O)O)C[C@@H](O)[C@@H]1O`, for which the Potency result in test [1], in [2], in [9], in test [4], in test [10] and in test [5] was “inactive” each time. The Potency entry in test [6], in test [7] and in test [8] was “inactive” in each case.
As to `CC(C)=CCC1C(=O)N(c2ccccc2)N(c2ccccc2)C1=O`, the Potency entry in [1], in [2], in test [9], in test [4], in test [5] and in test [6] was “inactive” in each case. Also, the Potency result in [7] and in test [8] was “inactive” each time.
Regarding `COC(=O)C1=C(C)NC(C)=C(C(=O)O[C@@H]2CCCN(Cc3ccccc3)C2)[C@@H]1c1cccc([N+](=O)[O-])c1`, the Potency result in [1], in test [2], in [9], in test [4], in test [10] and in test [5] was “inactive” each time. Besides, the Potency entry in [8] is “inactive”.
For the compound `CC1(C)S[C@@H]2[C@H](NC(=O)C(c3ccccc3)S(=O)(=O)O)C(=O)N2[C@H]1C(=O)O` (stereo partly drawn), the Potency entry in [1], in test [2], in [9], in [4], in test [10] and in test [5] was “inactive” in each case. The Potency result in test [6], in test [7] and in test [8] was “inactive” throughout.
On to `COc1ncnc(NS(=O)(=O)c2ccc(N)cc2)c1OC`, for which the Potency entry in test [1], in test [2], in test [9], in test [4], in test [10] and in test [5] was “inactive” each time. The Potency entry in test [6], in test [7] and in [8] was “inactive” each time.
Regarding `Nc1ncnc2c1ncn2[C@H]1CC[C@@H](CO)O1`, the Potency entry in test [1], in test [2], in test [9], in test [4], in [5] and in test [6] was “inactive” throughout. The Potency result in test [7] and in test [8] was “inactive” throughout.
As for `CCCC(=O)C(=O)O`, the Potency result in [1], in test [2], in [9], in test [10], in [5] and in [6] was “inactive” each time. The Potency entry in test [7] and in [8] was “inactive” each time.
Consider `O=C1C(=O)c2ccccc2C(O)=C1C1CCC(c2ccc(Cl)cc2)CC1` (stereo not drawn), for which the Potency in test [1] was 26.6 µM (active); in test [2], 23.7 µM (active); in [9], 26.6 µM (active). The Potency result in test [4], in [5], in test [6], in [7] and in test [8] was “inactive” each time.
